Consider eleven compounds from PubChem BioAssay (Tox21).

Structures are written as SMILES. Results filed as inconclusive are left out. Activity calls are given as the source filed them. Unless noted, calls come from the whole dose curve; as a rule, active = well fitted curve in the direction sought with a large enough effect in the repeat runs; inconclusive = weak or mixed curves; inactive = no such curve, though single readings can be large; an effect the other way counts as inactive or inconclusive.

The nature of experiment [1]: qHTS assay to identify small molecule antagonists of the estrogen related receptor (ERR) signaling pathway from Tox21 library - cell viability counter screen (AID 1224834). Note: nearly all actives have a fitted effect of over 30% in size. Note: potency is the fitted concentration of half-maximal effect. Conditions: ERR reporter cells viability, CellTiter-Fluor, 17.5 h; series mostly up to 92.4 µM. Put shortly: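 Multiplexed viability counter screen in ERR cells: 17.5 h compound exposure at 37 C, CellTiter-Fluor added, 30 min at 37 C/5% CO2, fluorescence read.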
(In general: qHTS replaces the single test concentration by a dilution series.)

For experiment [2], the target named is Luciferin 4-monooxygenase (Photinus pyralis) (UniProt P08659). As to the kind of experiment: qHTS assay to identify small molecule inhibitors of firefly luciferase (AID 1224835). Note: nearly all actives have a fitted effect of over 25% in size. Note: potency is the fitted concentration of half-maximal effect. To be noted: purified P. pyralis luciferase, luminescence inhibition; series mostly up to 52.9 µM. Put shortly:
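Quantitative HTS format; KM concentrations of both substrates. Purified P. pyralis FLuc activity quantified from luminescence images.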

A short description of experiment [3]: qHTS assay to identify small molecule agonists of the constitutive androstane receptor (CAR) signaling pathway - cell viability counter screen (AID 1224836). Note: nearly all actives have a fitted effect of over 45% in size. To be noted: HepG2-CYP2B6-hCAR viability, CellTiter-Fluor, 23 h, PK11195 added to every well; series mostly up to 92.4 µM. The procedure, abridged: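 Cell viability multiplexed with the CAR agonist screen: CellTiter-Fluor fluorescence after 23 hr at 37 C. HepG2-CYP2B6-hCAR cells got compounds at 15 concentrations with PK11195 at 0.75 uM final.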

A short description of experiment [4]: qHTS assay to identify small molecule antagonists of the constitutive androstane receptor (CAR) signaling pathway - cell viability counter screen (AID 1224837). Note: nearly all actives have a fitted effect of over 45% in size. Conditions: HepG2-CYP2B6-hCAR viability, CellTiter-Fluor, 23 h, co-treated with 50 nM CITCO; series mostly up to 92.4 µM. Put shortly:
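Read-out: CellTiter-Fluor fluorescence after 23 hr at 37 C/5% CO2. Cells: HepG2 double-stable for hCAR and CYP2B6-2.2kb. Compounds tested at 15 concentrations in the presence of CITCO, final concentration 50 nM.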

Experiment [5] addresses Nuclear receptor subfamily 1 group I member 3 (Homo sapiens) (UniProt Q14994). Briefly: qHTS assay to identify small molecule antagonists of the constitutive androstane receptor (CAR) signaling pathway (AID 1224838).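 Note: HepG2 cells stably expressing hCAR with CYP2B6 luciferase reporter stimulated by CITCO; nearly all actives have a fitted effect of over 40% in size.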 Conditions: HepG2-CYP2B6-hCAR luciferase, CITCO-stimulated, 24 h; series mostly up to 92.4 µM. The procedure, abridged: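 Read-out: ONE-Glo luciferase luminescence after 30 min at room temperature. HepG2-CYP2B6-hCAR double-stable cells, compounds in 15-point titration plus 50 nM CITCO final, 24 h at 37 C/5% CO2.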

Experiment [6] can be described thus: qHTS assay to identify small molecule antagonists of the estrogen related receptor signaling pathway with the pleiotropic PPARgamma coactivator (PGC) from Tox21 10K library - cell viability counter screen (AID 1224840; active = well fitted cell-killing curve with a large enough effect in the repeat runs, not every such curve was filed as active; note: nearly all actives have a fitted effect of over 40% in size). To be noted: PGC/ERR reporter cells viability, CellTiter-Fluor, 17.5 h; series mostly up to 92.4 µM. The procedure, abridged:
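Fluorescence read-out of CellTiter-Fluor viability reagent, added after cells had been exposed to compound in DMSO for 17.5 h at 37 C; 30 min development at 37 C/5% CO2. Cells: PGC/ERR line, 2,000/well.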

A short description of experiment [7]: qHTS assay to identify small molecule antagonists of the estrogen related receptor signaling pathway with the pleiotropic PPARgamma coactivator (PGC) from Tox21 10K library (AID 1224841; call rule not given here; note: actives are mostly falling curves and most rising ones were filed inactive; nearly all actives have a fitted effect of over 50% in size). Conditions: PGC/ERR reporter cell line, ONE-Glo luciferase, 18 h; series mostly up to 92.4 µM. The procedure, abridged:
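Luminescence read-out (One-Glo luciferase reagent, 30 min at room temperature) from PGC/ERR cells exposed to DMSO-dissolved test compounds for 18 h at 37 C; cells, 2,000 per well, had been preincubated 6 h before compound transfer.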

Experiment [8] is described as follows: qHTS assay to identify small molecule agonists of the estrogen related receptor signaling pathway with the pleiotropic PPARgamma coactivator (PGC) from Tox21 10K library (AID 1224842). Note: nearly all actives have a fitted effect of over 15% in size. To be noted: PGC/ERR reporter cell line, luciferase ONE-Glo, 18 h; series mostly up to 92.4 µM. Put shortly:
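PGC/ERR reporter cells (NTP line) were seeded 2,000 per well, rested 6 h at 37 C/5% CO2, then pin-dosed with compounds in DMSO for 18 h at 37 C; luciferase read by One-Glo luminescence after 30 min at room temperature.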

In experiment [9] the target is Nuclear receptor subfamily 1 group I member 3 (Homo sapiens) (UniProt Q14994). Briefly: qHTS assay to identify small molecule agonists of the constitutive androstane receptor (CAR) signaling pathway (AID 1224839).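 Note: HepG2 cells stably carrying human CAR and a CYP2B6 luciferase reporter; nearly all actives have a fitted effect of over 15% in size.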 Conditions: HepG2 hCAR CYP2B6-luciferase, agonist mode, 24 h; series mostly up to 92.4 µM. The procedure, abridged: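 Luminescent ONE-Glo read-out after 24 hr, 37 C exposure of double-stable HepG2-CYP2B6-hCAR reporter cells to a 15-point compound series, in the presence of 0.75 uM PK11195 (final).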
Sequence of Nuclear receptor subfamily 1 group I member 3 (Homo sapiens) (Q14994 whole entry, looked up): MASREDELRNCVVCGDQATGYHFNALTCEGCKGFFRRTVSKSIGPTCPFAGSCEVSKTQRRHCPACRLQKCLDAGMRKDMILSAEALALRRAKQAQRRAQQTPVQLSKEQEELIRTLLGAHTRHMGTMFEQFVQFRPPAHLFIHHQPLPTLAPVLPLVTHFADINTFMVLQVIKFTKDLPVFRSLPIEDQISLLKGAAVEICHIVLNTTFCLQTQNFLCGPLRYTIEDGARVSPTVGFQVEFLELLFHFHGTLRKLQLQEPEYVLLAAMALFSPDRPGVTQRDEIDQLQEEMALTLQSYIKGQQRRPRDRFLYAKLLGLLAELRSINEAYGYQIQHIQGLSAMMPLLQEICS

Sequence of Luciferin 4-monooxygenase (Photinus pyralis) (P08659 whole entry, looked up): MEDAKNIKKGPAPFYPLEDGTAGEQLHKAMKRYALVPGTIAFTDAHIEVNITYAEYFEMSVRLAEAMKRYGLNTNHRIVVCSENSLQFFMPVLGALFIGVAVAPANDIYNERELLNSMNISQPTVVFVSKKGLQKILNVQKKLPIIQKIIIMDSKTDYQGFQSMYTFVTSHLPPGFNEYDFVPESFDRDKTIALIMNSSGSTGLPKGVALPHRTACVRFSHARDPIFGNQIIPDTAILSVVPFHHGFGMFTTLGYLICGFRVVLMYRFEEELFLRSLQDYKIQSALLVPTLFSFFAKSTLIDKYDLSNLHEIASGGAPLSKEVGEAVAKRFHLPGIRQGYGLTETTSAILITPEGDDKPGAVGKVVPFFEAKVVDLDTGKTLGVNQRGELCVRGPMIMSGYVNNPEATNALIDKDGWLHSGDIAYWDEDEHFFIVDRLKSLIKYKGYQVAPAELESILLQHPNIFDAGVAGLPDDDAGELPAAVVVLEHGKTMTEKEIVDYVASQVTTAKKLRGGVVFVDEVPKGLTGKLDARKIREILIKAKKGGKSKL

As for `C=CC(=O)[O-].C=CC(=O)[O-].[Zn+2]`, the Potency entry in [1], in [3], in experiment [4], in [5] and in experiment [6] was “inactive” in each case. Besides, the Potency in [2] was 2.19 µM (active).

For the compound `CC/C=C1/OC(=O)c2ccccc21`, the Potency entry in experiment [1], in [2], in [3], in [4], in [5] and in experiment [6] was “inactive” each time. Also, the Potency entry in [7] and in experiment [8] was “inactive” in each case.

Turning to `Oc1c(I)cc(I)c2cccnc12`, the Potency in experiment [1] is 29.8 µM (active). Also, the Potency result in [2], in experiment [3], in experiment [4], in experiment [5], in experiment [6] and in experiment [7] was “inactive” each time.

For `O=C(O)CCCCCCCCCCCBr`, the Potency entry in experiment [1], in [3], in [4], in experiment [5], in experiment [6] and in experiment [7] was “inactive” throughout. For the same compound, the Potency result in experiment [8] is “inactive”. In experiment [2], the Potency is 56.6 µM (active).

For the compound `COc1ccccc1Oc1c(NS(=O)(=O)c2ccc(C(C)(C)C)cc2)nc(-c2ncccn2)nc1OCCO`, the Potency result in experiment [1], in experiment [2], in experiment [3], in [4], in experiment [5] and in experiment [6] was “inactive” each time. Besides, the Potency result in experiment [7] and in experiment [8] was “inactive” throughout.

For the compound `C=C(C)[C@@H]1CCC2=CCC[C@@H](C)[C@]2(C)C1`, the Potency entry in experiment [1], in experiment [2], in experiment [3], in experiment [4], in experiment [9] and in experiment [6] was “inactive” throughout. The Potency result in [7] and in experiment [8] was “inactive” throughout.

In the case of `C=C(C)C(=O)OCCOCCOC(=O)C(=C)C`, the Potency entry in experiment [1], in experiment [2], in experiment [3], in experiment [4], in [5] and in [6] was “inactive” throughout. The Potency result in experiment [7] and in experiment [8] was “inactive” in each case.

For `Oc1cccc(Nc2ccccc2)c1`, the Potency result in experiment [1], in [3], in experiment [4], in experiment [5] and in experiment [6] was “inactive” each time. In [2], the Potency is 37.1 µM (active).

On to `O=C1Cc2cc(Cl)ccc2N1`, for which the Potency result in experiment [1], in experiment [2], in [3], in experiment [4], in experiment [5] and in [6] was “inactive” in each case. Further, the Potency entry in experiment [7] and in experiment [8] was “inactive” in each case.

On to `CCCCCCCCC(CCCCCC)C(=O)O` (stereo unspecified), for which the Potency entry in experiment [1], in [2], in [3], in [4], in experiment [5] and in experiment [6] was “inactive” throughout. Moreover, the Potency entry in [7] and in experiment [8] was “inactive” in each case.

In the case of `c1ccc2sc(SN(C3CCCCC3)C3CCCCC3)nc2c1`, the Potency result in experiment [1], in experiment [2], in [3], in experiment [4], in [5] and in [6] was “inactive” throughout.
